Shown is part of a subset that was picked to be rich in hits.
AMPAR-TARP mod: modulates AMPAR-stargazin complexes | HEK293 GluA2+stargazin, membrane potential dye (FDSS), glutamate EC50; hits were called plate by plate, in both directions | 40,000 tested, 3.5% active | calls only at 30 µM | O88602+P19491;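 active = any of four per-well response measures lying three or more SD from its plate-wide compound average, in either direction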
GIRK2 act: Activators of human GIRK2-containing channels; activation (% efficacy), % for hits at 75 µM; P48051; 34,000 tested, under 10 active; AID 1259324; HEK293 GIRK2/NPY4 cells, thallium flux fluorescence;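 active = primary screen hit, no activity in plain HEK293 cells, and in GIRK2-only cells above 5% efficacy rising with concentration; inactive = the rest, including fluorescent compounds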;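 note: efficacy is normalized control-subtracted fluorescence 15 s after thallium addition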
Target sequence (P48051 whole entry, looked up): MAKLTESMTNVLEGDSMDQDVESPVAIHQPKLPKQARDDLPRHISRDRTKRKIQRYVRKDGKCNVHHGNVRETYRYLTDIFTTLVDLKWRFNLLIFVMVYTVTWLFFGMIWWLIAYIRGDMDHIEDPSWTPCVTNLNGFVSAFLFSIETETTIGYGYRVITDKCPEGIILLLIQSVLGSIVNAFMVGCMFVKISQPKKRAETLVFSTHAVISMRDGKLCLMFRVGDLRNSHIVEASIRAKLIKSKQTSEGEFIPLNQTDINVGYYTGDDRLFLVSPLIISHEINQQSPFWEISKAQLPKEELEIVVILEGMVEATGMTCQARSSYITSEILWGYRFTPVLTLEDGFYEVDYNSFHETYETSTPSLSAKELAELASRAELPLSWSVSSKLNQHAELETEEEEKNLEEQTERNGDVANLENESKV
Large screens that a line does not name were inactive.

COc1ccc(NC(=O)Cn2c(=O)n(C(C)C)c(=O)c3nscc32)cc1Cl	none
CCOc1cn(-c2ccc(F)cc2)nc1C(=O)N1CC(C)CC(C)C1 (stereo unspecified)	AMPAR-TARP mod active
COc1ccccc1CCNC(=O)CC1CCCCN1S(=O)(=O)c1ccccc1 (stereo unspecified)	none (no result: GIRK2 act)
COc1ccc(OC)c(N(C(=O)C(F)(F)F)C2C=CS(=O)(=O)C2)c1 (stereo unspecified)	none
Cc1nn(C2CCS(=O)(=O)C2)c2nc(-c3cccs3)cc(C(=O)Nc3ccc(C(C)C)cc3)c12 (stereo unspecified)	none
Cc1cc(C)cc(-n2ccnc(SCC(=O)Nc3c(C)cc(C)cc3C)c2=O)c1	AMPAR-TARP mod active (no result: GIRK2 act)
COc1cccc(NC(=O)Cn2cccc(-c3nc(-c4ccc(Br)cc4)no3)c2=O)c1	AMPAR-TARP mod active
COc1ccc(CCNC(=O)N2CC(=O)Nc3ccccc32)cc1	none
O=C(NC12CC3CC(CC(C3)C1)C2)N1CCC(c2cccs2)CC1	AMPAR-TARP mod active
O=C(Nc1ccc([N+](=O)[O-])cc1-c1nc2ccccc2[nH]c1=O)C(F)(F)F	none (no result: GIRK2 act)
CCCC(=O)Nc1sc2c(c1-c1nc3ccccc3s1)CCN(C(C)=O)C2	none (no result: GIRK2 act)
COc1ccccc1-c1c(C)nn2c(N3CCN(C4CCCCC4)CC3)cc(C)nc12	none
CN1CCc2c(sc(NC(=O)c3ccc(Cl)cc3)c2-c2nc3ccccc3s2)C1	none (no result: GIRK2 act)
O=C(NCc1ccccc1)c1sccc1S(=O)(=O)N1CCN(c2ccccc2F)CC1	none (no result: AMPAR-TARP mod)
CN(C)CCNc1cc(C(C)(C)C)nc2c(-c3ccccc3)cnn12	AMPAR-TARP mod active
O=C(NCCn1nc(-n2cccn2)ccc1=O)c1cc(-c2ccc(F)cc2)n[nH]1	none (no result: AMPAR-TARP mod)
O=C(c1ccc(S(=O)(=O)N2CCOCC2)cc1)N(C(=O)N1CCCCC1)c1ccc(Cl)cc1	none (no result: GIRK2 act)
Cc1ccsc1C(O)CNC(=O)C1(c2cccs2)CCCC1 (stereo unspecified)	none
Cc1ccc(C2=CC(c3ccc(Cl)cc3)n3nc(N4C(=O)CCC4=O)nc3N2)cc1 (stereo unspecified)	AMPAR-TARP mod active (no result: GIRK2 act)
COc1ccc(-c2cc(CC(=O)N3CCCC(C)C3)no2)cc1OC (stereo unspecified)	none
COc1cccc(C(=O)NCCS(=O)(=O)N2CCC3(CC2)OCCO3)c1	AMPAR-TARP mod active (no result: GIRK2 act)
CCOC(=O)c1ccc(S(=O)(=O)NCCOc2ccc(-c3ccc(OC)cc3)nn2)cc1	none
Cc1ccc(CNC(=O)Cc2csc(NC(=O)c3ccc(=O)[nH]c3)n2)cc1	none
O=S(=O)(c1cccs1)N1CCN(c2ccc(N3CCCC3)nn2)CC1	AMPAR-TARP mod active
O=C(CN(Cc1ccc(Cl)cc1)S(=O)(=O)c1cccnc1)NCc1ccccc1	none
CC1Cc2cc(-c3cc(CNC(=O)C4CCCC4)no3)ccc2O1 (stereo unspecified)	none
CC(O)CNC(=O)C(=O)Nc1ccc([N+](=O)[O-])cc1 (stereo unspecified)	AMPAR-TARP mod active (no result: GIRK2 act)
COc1ccc(F)cc1S(=O)(=O)NCC(O)c1ccc(C(F)(F)F)cc1 (stereo unspecified)	none
O=S(=O)(c1cccnc1)N1CCN(Cc2nc(-c3ccco3)cs2)CC1	none
COc1ccccc1-c1csc(/C(C#N)=C2\C=CC=CN2C)n1	AMPAR-TARP mod active
COc1ccc(CNC(=O)C(=O)Nc2ccc(NC(C)=O)cc2)cc1	none
CC1Cc2cc(-c3cc(CC(=O)NCc4cc(-c5cccs5)on4)no3)ccc2O1 (stereo unspecified)	none
O=C(Cn1cnc(-c2ccccc2)cc1=O)Nc1ccc(OC(F)(F)F)cc1	none
COC(=O)c1sccc1S(=O)(=O)N1CCN(c2ccccc2F)CC1	AMPAR-TARP mod active (no result: GIRK2 act)
CCOC(=O)c1c(N2C(=O)CC(Sc3ccccc3C(=O)O)C2=O)sc2c1CCC(C)C2 (stereo unspecified)	none (no result: GIRK2 act)
O=C(NCC1(O)CCOCC1)C(=O)Nc1ccc(F)c(F)c1	AMPAR-TARP mod active
C=C(Br)Cn1c(C2CC(=O)N(CCCC)C2)nc2ccccc21 (stereo unspecified)	none
CCOC(=O)c1scc(-c2ccc(C)cc2)c1S(=O)(=O)Nc1ccc2c(c1)OCCO2	AMPAR-TARP mod active
O=c1oc(-c2cccnc2)nc2ccc(Br)cc12	none
COC(=O)C1=C(C)N(C)C(=O)NC1c1ccc(OCc2ccccc2)cc1 (stereo unspecified)	none (no result: GIRK2 act)
CCOC(=O)C1=C(C)NC(=O)NC1c1cccc2ccccc12 (stereo unspecified)	none (no result: GIRK2 act)
COc1ccc(NC(=O)N2CCC(c3ccsc3)CC2)cc1	none (no result: GIRK2 act)
Cc1cnc2c(c1SCC(=O)Nc1ccc(Cl)c(Cl)c1)c(=O)n(C)c(=O)n2C	none
COc1cc(/C=C/C(=O)NCCCn2cccc2)cc(OC)c1OC	AMPAR-TARP mod active
Cc1nc(-c2ccccc2)sc1C(=O)OCC(=O)c1cccs1	none
Cc1cc(NC(=O)Cc2cccs2)n(C2CCS(=O)(=O)C2)n1 (stereo unspecified)	none
N#Cc1nc(-c2ccc(S(=O)(=O)N3CCCCCC3)cc2)oc1N1CCCCC1	none
O=C(NCC(F)(F)F)c1nc(-c2cnccn2)no1	none
COc1ccc(NC(=O)Cn2cc(OC)c(=O)cc2CSc2nnnn2C)cc1OC	AMPAR-TARP mod active
COc1ccc2sc(=NC(C)=O)n(CCSC)c2c1	none (no result: GIRK2 act)
O=C(CSc1nccn(-c2ccc(Cl)cc2)c1=O)Nc1ccc(F)cc1F	AMPAR-TARP mod active (no result: GIRK2 act)
COc1ccccc1-c1c(C)nn2c(N3CCN(Cc4ccccc4)CC3)cc(C)nc12	none
CC(=O)N1CCN(c2oc(-c3ccc(Cl)cc3)nc2S(=O)(=O)c2ccccc2)CC1	none
COc1ccc(S(=O)(=O)N2CCOC23CCN(C(=O)c2cc(C)oc2C)CC3)cc1	none
O=[N+]([O-])c1cccc(S(=O)(=O)NCC2COC3(CCCCC3)O2)c1 (stereo unspecified)	AMPAR-TARP mod active
Cc1cccc2sc(NC(=O)c3ccc(=O)n(Cc4ccc(Cl)cc4)c3)nc12	none
CC(C)(C)NC(=O)N1CCC(CNC(=O)c2cc(-c3ccccc3)on2)CC1	none
COc1ccccc1-c1nnc(NC(=O)Cc2ccc(S(C)(=O)=O)cc2)o1	AMPAR-TARP mod active (no result: GIRK2 act)
COc1cccc(C(=O)NCCS(=O)(=O)N2CCOCC2)c1	none (no result: GIRK2 act)
COc1ccccc1-c1ccc(N2CCC(C(=O)N3CCN(c4ccccc4OC)CC3)CC2)nn1	none
Cc1ccc(NC(=O)N2CCC3(CC2)NC(=O)N(Cc2ccc(Cl)cc2)C3=O)cc1F	AMPAR-TARP mod active
Cc1cc(CNC(=O)C(=O)Nc2ccc(C)c(N3CCCC3=O)c2)c(C)o1	none (no result: AMPAR-TARP mod)
CN(C)C(CNC(=O)c1ccc2ccccc2c1)c1cccs1 (stereo unspecified)	none
COc1ccccc1CNc1nc2ccccc2nc1NS(=O)(=O)c1ccccc1	AMPAR-TARP mod active (no result: GIRK2 act)
CCN(CC)C(=O)Cn1cc(C(=O)C(=O)N(Cc2ccccc2)C(C)C)c2ccccc21	AMPAR-TARP mod active (no result: GIRK2 act)
O=S(=O)(/C=C/c1ccccc1)N1CCC(COCc2ccc(Cl)cc2)CC1	none
Cc1cc(NC(=O)c2ccc(S(=O)(=O)N(C)C3CCCCC3)cc2)on1	none (no result: AMPAR-TARP mod)
O=S(=O)(c1ccccc1)N1CCC(c2cccs2)CC1	none
CC(C)(C)C(=O)NCCOc1ccc2nnc(-c3ccccc3Cl)n2n1	none
Cn1c(=O)c2c(nc(N=Nc3c(O)[nH]c4ccccc34)n2CCc2ccccc2)n(C)c1=O	none (no result: GIRK2 act)
O=C(Cc1cc(-c2ccc3c(c2)OCCO3)on1)NCc1cccs1	AMPAR-TARP mod active
Cn1c(O)c(N=Nc2nc3c(c(=O)n(C)c(=O)n3C)n2Cc2ccccc2)c(=O)n(C)c1=O	AMPAR-TARP mod active (no result: GIRK2 act)
CC(=O)N1CCc2c(sc(NC(=O)c3cc(C)no3)c2C(N)=O)C1	AMPAR-TARP mod active
COc1ccc(OC)c(NC(=O)c2nn(-c3ccc(F)cc3)cc2OCc2ccccc2)c1	none

Assay outcomes: PubChem, several laboratories
